# Assay results as given in the supplement of paper PMC13380429.
# Assays:
# [1] = tested on: Vero E6 infected with SARS-CoV-2; experiment: morphology score (similarity to uninfected cells); higher = more like uninfected cells; details: 24 h
# [2] = tested on: Vero E6 infected with SARS-CoV-2; experiment: SARS-CoV-2 infection rate relative to infected DMSO; higher = more infection, active = 60 or less; details: 24 h
Structure (SMILES),morphology score [1],SARS-CoV-2 infection rate [2]
O=C(c1ccc(F)cc1)C1CCN(CCn2c(=O)[nH]c3ccccc3c2=O)CC1 [ketanserin] (10 µM),0.144,106% (inactive)
c1ccc2c(c1)[I+]c1ccccc1-2 [diphenyleneiodonium] (0.833333 µM),0.143,108% (inactive)
CCOC(=S)SSC(=S)OCC [dixanthogen] (10 µM),-0.0377,106% (inactive)
"Cc1ccc(C)c([C@H](O)CNC(C)C)c1 [benzenemethanol,-2,5-dimethyl-[[(1-methylethyl)amino]methyl]] (10 µM)",0.0583,106% (inactive)
CCN(CC)CCCCC1CCN(CC(=O)N2c3ccccc3C(=O)Nc3cccnc32)CC1 (10 µM),0.0682,108% (inactive)
COC(=O)[C@@H]1C[C@H](OC(C)=O)C(=O)[C@H]2[C@@]1(C)CC[C@H]1C(=O)O[C@H](c3ccoc3)C[C@]21C [salvinorin-A] (10 µM),0.127,100% (inactive)
CC(C)C[C@H](NC(=O)[C@H](Cc1ccccc1)NC(=O)c1cnccn1)B(O)O [bortezomib] (10 µM),-0.0961,96.5% (inactive)
C[C@@H]1CC(=O)c2c(ccc3c2C(=O)c2cccc(O)c2C3=O)C1 [ochromycinone] (10 µM),-0.0461,105% (inactive)
O=C1CC[C@@]2(O)[C@H]3Cc4ccc(O)c5c4[C@@]2(CCN3CC2CC2)[C@H]1O5 (10 µM),-0.0472,106% (inactive)
COc1cccc([C@H](O)C2CCN(CCc3ccc(F)cc3)CC2)c1OC [volinanserin] (10 µM),-0.147,110% (inactive)
COc1ccccc1C(=O)Nc1cccc(NC(=O)c2cccc(C)c2)c1 (10 µM),0.257,96.5% (inactive)
"CC(=O)N1CC[N+](C)(C)CC1 [4-acetyl-1,1-dimethylpiperazinium] (10 µM)",0.103,88.5% (inactive)
Nc1ccn([C@H]2CC[C@@H](CO)O2)c(=O)n1 [zalcitabine] (10 µM),0.0931,104% (inactive)
CCc1nc2ccc(Cl)cn2c1C(=O)NCc1ccc(N2CCC(c3ccc(OC(F)(F)F)cc3)CC2)cc1 (10 µM),0.0715,96% (inactive)
NS(=O)(=O)c1cc2c(cc1C(F)(F)F)NC(Cc1ccccc1)NS2(=O)=O (stereo not drawn) [bendroflumethiazide] (10 µM),0.136,87.5% (inactive)
CC(O)COC[C@H]1O[C@@H]2O[C@H]3[C@H](O)[C@@H](O)[C@@H](O[C@H]4[C@H](O)[C@@H](O)[C@@H](O[C@H]5[C@H](O)[C@@H](O)[C@@H](O[C@H]6[C@H](O)[C@@H](O)[C@@H](O[C@H]7[C@H](O)[C@@H](O)[C@@H](O[C@H]8[C@H](O)[C@@H](O)[C@@H](O[C@H]1[C@H](O)[C@H]2O)O[C@@H]8COCC(C)O)O[C@@H]7COCC(C)O)O[C@@H]6COCC(C)O)O[C@@H]5COCC(C)O)O[C@@H]4COCC(C)O)O[C@@H]3COCC(C)O (stereo partly drawn) [hydroxypropyl-beta-cyclodextrin] (10 µM),0.254,99% (inactive)
COc1cc(N)c(Cl)cc1C(=O)CCC1CCN(CCNS(C)(=O)=O)CC1 (10 µM),0.0872,97.5% (inactive)
C[C@]12CC[C@H](O)C[C@H]1CC[C@@H]1[C@@H]2CC[C@]2(C)[C@@](O)(c3ccoc3)CC[C@]12O [rostafuroxine] (10 µM),-0.206,118% (inactive)
CCNC(=O)[C@H]1O[C@@H](n2cnc3c(N)nc(NCCc4ccc(CCC(=O)O)cc4)nc32)[C@H](O)[C@@H]1O (10 µM),-0.0155,115% (inactive)
CCCCC(CC)CNC(=N)NC(=N)NCCCCCCNC(=N)NC(=N)NCC(CC)CCCC (stereo not drawn) [alexidine] (0.833333 µM),-0.0694,104% (inactive)
Cc1cc(OCCCS(C)(=O)=O)cc(C)c1-c1cccc(COc2ccc3c(c2)OC[C@H]3CC(=O)O)c1 (10 µM),0.0278,108% (inactive)
CC(C)(C)c1nc(-c2cccc(NS(=O)(=O)c3c(F)cccc3F)c2F)c(-c2ccnc(N)n2)s1 [dabrafenib] (10 µM),0.245,114% (inactive)
CN(C)[C@@H]1CCc2[nH]c3ccc(NC(=O)c4ccc(F)cc4)cc3c2C1 (10 µM),0.438,70.5% (inactive)
O=C(O)CCn1c2c(c3ccccc31)C[C@H](NS(=O)(=O)c1ccc(F)cc1)CC2 [ramatroban] (10 µM),-0.0055,102% (inactive)
